Results reported in publication PMC7862700, “An all-to-all approach to the identification of sequence-specific readers for epigenetic DNA modifications on cytosine”.

What was measured:
Assay in all cases: DAPPL (digital affinity profiling via proximity ligation, sequencing); 10 mM Tris-HCl pH 7.5, 50 mM NaCl, 1 mM DTT, 4% glycerol, room temperature, 30 min; GST-TFs on glutathione beads, 16-mer random dsDNA library, 0.1% formaldehyde crosslink after washing; high values mean tight binding
Conditions in all cases: protein: recombinant; tags: N-terminal GST; dsDNA, one strand shown
[1] = biological target: T1, FLI1 (Homo sapiens, UniProt Q01543 1-452)
T1 sequence: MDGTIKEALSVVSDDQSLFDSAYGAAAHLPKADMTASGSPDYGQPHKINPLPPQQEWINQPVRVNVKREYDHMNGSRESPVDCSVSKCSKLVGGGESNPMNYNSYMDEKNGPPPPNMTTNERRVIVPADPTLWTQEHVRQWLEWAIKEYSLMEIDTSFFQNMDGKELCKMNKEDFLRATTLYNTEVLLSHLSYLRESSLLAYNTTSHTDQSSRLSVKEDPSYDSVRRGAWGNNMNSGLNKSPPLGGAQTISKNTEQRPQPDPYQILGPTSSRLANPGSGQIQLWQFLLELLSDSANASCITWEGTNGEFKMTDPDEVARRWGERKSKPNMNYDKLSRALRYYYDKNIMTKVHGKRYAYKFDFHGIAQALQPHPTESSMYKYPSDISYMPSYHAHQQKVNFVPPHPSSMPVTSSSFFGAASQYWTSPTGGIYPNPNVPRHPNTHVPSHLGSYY
In short: (§1)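 Binding signal is defined as a hexamer's read frequency for one factor over its frequency for the tag-only sample. To obtain reads, GST-fused human transcription factors were expressed in yeast, captured on glutathione beads, barcoded with DNA and pooled with that sample. Pools met 200 nmole of a 16-mer random double-stranded DNA library in Tris/NaCl/DTT/glycerol buffer for 30 min at room temperature before washing, 0.1% formaldehyde crosslinking, proximity ligation (BsaI/T4 ligase, 1 h, 37 °C), PCR and Illumina NextSeq500 sequencing.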

[2] = biological target: T2, ELK1 (Homo sapiens, UniProt P19419 1-428)
T2 sequence: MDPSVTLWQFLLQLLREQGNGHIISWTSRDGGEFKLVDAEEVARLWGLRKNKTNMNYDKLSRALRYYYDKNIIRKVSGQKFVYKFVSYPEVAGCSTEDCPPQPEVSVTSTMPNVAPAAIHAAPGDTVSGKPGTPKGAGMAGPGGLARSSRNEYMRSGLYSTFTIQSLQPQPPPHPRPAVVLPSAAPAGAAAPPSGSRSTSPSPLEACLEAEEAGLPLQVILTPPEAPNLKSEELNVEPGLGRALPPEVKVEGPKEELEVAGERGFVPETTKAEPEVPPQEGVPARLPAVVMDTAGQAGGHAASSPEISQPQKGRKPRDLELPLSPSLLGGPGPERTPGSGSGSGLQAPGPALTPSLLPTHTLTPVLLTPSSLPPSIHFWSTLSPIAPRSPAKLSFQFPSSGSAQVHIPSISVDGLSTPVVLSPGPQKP
In short: as §1

[3] = biological target: T3, GABPA (Homo sapiens, UniProt Q06546 1-454)
T3 sequence: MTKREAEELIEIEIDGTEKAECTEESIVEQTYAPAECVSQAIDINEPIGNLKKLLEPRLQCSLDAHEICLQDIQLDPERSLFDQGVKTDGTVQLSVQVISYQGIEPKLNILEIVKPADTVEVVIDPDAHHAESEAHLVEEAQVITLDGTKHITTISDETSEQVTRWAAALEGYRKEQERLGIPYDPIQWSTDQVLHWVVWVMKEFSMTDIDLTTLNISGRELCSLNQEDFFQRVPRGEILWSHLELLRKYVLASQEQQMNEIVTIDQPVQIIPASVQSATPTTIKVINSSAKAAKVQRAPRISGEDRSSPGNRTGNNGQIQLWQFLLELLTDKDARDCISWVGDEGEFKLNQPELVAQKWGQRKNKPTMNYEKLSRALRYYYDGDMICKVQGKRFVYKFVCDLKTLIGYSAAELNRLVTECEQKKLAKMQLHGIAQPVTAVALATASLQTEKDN
In short: as §1

[4] = biological target: T4, ERG (Homo sapiens, UniProt P11308 1-479)
T4 sequence: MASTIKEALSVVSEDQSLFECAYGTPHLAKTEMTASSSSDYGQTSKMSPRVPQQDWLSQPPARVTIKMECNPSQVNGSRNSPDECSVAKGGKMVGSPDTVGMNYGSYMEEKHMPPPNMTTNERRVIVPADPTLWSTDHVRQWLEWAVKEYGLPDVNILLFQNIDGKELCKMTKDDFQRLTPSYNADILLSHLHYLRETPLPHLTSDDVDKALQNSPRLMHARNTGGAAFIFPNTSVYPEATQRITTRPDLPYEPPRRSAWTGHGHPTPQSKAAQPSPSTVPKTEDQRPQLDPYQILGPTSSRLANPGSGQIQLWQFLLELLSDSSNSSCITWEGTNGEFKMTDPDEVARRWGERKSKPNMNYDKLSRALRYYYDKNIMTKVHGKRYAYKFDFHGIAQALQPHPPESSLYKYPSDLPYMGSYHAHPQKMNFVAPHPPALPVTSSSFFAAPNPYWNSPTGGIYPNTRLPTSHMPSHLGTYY
In short: as §1

[5] = biological target: ELF1 (Homo sapiens, UniProt P32519 1-619)
In short: as §1

[6] = biological target: T5, EHF (Homo sapiens, UniProt Q9NZC4 1-300)
T5 sequence: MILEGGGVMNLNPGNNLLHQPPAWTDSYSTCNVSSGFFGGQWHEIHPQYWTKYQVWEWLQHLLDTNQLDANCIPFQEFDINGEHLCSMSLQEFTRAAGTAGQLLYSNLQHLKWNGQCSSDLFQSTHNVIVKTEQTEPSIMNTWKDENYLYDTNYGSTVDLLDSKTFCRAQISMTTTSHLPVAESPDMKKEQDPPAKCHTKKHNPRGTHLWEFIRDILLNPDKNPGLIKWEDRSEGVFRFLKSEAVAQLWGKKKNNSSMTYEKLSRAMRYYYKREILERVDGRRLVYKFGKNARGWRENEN
In short: as §1

[7] = biological target: SPI1 (Homo sapiens, UniProt P17947 1-270)
In short: as §1

[8] = biological target: SPIB (Homo sapiens, UniProt Q01892 1-262)
In short: as §1

[9] = biological target: T6, ELK3 (Homo sapiens, UniProt P41970 1-407)
T6 sequence: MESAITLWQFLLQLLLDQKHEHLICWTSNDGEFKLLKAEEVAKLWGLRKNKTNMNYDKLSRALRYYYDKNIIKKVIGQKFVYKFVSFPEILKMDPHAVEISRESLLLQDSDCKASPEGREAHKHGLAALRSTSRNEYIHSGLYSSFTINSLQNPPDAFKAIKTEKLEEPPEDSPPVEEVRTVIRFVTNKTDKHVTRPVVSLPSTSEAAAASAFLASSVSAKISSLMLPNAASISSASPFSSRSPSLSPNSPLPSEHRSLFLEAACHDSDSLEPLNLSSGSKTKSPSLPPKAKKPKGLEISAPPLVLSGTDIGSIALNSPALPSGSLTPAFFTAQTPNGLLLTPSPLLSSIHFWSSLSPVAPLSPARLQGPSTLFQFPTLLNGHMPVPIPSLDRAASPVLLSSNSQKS
In short: as §1

[10] = biological target: T7, FEV (Homo sapiens, UniProt Q99581 1-238)
T7 sequence: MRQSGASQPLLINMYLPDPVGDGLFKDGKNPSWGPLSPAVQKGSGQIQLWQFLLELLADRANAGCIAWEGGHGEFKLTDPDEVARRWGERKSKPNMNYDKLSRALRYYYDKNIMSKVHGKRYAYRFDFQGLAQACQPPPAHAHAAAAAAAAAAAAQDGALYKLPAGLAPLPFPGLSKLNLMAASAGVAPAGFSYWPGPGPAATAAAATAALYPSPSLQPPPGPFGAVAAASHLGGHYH
In short: as §1

[11] = biological target: ETV5 (Homo sapiens, UniProt P41161 1-510)
In short: as §1

[12] = biological target: T8, SPIC (Homo sapiens, UniProt Q8N5J4 1-248)
T8 sequence: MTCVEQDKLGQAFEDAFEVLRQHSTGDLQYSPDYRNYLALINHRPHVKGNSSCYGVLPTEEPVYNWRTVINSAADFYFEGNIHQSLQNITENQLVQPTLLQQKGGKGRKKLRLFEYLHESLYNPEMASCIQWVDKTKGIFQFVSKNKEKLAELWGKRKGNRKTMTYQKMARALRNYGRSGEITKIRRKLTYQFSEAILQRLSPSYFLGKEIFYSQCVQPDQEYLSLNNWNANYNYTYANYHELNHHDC
In short: as §1

[13] = biological target: ELF4 (Homo sapiens, UniProt Q99607 1-663)
In short: as §1

[14] = biological target: T9, ELK4 (Homo sapiens, UniProt P28324-2 1-405)
T9 sequence: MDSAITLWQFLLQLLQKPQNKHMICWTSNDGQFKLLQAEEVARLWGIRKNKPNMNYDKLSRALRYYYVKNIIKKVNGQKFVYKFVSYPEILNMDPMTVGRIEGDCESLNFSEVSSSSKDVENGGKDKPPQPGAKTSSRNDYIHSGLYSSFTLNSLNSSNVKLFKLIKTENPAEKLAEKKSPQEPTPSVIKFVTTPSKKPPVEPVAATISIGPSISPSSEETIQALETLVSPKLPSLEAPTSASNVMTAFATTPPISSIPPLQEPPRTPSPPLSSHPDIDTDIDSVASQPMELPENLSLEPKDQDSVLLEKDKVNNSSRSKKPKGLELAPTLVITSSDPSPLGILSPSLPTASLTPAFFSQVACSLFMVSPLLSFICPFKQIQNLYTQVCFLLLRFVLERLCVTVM
In short: as §1

[15] = biological target: T10, ETV2 (Homo sapiens, UniProt O00321 1-342)
T10 sequence: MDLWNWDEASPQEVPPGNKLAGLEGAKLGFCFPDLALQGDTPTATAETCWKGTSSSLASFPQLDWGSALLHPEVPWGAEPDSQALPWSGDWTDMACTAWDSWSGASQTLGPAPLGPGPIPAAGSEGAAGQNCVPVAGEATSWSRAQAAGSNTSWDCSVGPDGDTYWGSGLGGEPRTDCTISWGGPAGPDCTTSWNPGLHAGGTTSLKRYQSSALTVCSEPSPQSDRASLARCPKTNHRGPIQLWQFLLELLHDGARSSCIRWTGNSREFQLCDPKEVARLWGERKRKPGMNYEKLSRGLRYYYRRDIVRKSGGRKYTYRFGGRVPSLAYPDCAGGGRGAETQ
In short: as §1

[16] = biological target: T11, ELF3 (Homo sapiens, UniProt P78545 1-371)
T11 sequence: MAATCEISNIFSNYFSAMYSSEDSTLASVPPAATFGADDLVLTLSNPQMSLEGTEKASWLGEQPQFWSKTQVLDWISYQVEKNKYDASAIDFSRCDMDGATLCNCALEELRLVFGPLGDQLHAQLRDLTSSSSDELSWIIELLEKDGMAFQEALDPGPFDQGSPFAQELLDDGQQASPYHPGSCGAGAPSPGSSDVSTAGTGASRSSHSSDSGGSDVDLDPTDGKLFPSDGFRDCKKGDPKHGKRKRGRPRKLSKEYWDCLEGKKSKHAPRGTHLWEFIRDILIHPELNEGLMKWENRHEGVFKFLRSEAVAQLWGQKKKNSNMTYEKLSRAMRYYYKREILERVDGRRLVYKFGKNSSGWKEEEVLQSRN
In short: as §1

[17] = biological target: ETV1 (Homo sapiens, UniProt P50549 1-477)
In short: as §1

Chain of ETV1 (P50549 whole entry): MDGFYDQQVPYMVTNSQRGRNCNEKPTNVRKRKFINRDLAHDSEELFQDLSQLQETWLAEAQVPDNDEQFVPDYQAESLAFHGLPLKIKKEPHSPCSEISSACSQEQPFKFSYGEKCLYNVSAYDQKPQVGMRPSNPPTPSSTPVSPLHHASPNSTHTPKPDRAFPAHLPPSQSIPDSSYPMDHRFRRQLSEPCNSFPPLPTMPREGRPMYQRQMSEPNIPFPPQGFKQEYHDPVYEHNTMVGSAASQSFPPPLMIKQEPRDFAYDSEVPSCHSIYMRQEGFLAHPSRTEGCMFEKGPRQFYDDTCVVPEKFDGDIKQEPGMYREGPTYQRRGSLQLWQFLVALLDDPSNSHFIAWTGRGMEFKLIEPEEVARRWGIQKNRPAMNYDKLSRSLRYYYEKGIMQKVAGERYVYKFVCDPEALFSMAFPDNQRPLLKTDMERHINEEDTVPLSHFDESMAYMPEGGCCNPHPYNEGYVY
Chain of SPIB (Q01892 whole entry): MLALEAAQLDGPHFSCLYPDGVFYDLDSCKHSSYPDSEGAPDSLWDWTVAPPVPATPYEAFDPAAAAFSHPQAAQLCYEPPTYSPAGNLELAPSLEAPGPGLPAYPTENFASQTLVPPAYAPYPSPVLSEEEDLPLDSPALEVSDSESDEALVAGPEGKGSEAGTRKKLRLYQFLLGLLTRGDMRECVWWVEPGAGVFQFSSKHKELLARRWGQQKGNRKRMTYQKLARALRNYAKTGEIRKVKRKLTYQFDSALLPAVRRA
Chain of ELF1 (P32519 whole entry): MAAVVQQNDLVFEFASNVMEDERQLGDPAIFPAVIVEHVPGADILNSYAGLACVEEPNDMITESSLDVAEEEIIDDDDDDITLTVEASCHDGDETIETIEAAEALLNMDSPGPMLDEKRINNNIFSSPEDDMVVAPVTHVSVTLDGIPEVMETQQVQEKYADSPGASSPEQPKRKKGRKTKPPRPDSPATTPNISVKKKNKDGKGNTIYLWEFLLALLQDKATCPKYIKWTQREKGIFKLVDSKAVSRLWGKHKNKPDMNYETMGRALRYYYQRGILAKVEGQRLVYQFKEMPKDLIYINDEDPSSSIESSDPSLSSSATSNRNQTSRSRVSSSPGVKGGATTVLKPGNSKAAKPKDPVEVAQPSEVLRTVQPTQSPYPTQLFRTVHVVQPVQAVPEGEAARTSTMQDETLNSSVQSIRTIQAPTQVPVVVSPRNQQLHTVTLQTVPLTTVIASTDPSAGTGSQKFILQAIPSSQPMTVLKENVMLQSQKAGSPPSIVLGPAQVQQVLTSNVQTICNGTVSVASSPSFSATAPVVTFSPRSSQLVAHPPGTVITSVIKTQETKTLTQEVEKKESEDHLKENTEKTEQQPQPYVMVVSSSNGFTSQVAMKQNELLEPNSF
Chain of ETV5 (P41161 whole entry): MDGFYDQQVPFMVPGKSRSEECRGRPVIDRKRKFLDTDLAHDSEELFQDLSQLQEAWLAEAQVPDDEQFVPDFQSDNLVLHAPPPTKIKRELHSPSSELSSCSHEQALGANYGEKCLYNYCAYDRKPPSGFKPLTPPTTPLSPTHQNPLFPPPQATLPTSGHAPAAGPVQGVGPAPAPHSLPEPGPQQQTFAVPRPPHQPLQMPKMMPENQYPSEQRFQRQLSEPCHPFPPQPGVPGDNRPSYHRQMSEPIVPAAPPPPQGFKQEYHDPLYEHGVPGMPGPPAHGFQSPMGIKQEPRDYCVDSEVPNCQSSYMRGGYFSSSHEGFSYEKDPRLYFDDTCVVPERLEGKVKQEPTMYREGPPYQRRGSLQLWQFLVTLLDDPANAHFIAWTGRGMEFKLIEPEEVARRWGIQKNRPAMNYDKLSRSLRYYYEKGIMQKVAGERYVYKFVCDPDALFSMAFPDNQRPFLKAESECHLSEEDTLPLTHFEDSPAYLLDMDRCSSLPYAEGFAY
Chain of ELF4 (Q99607 whole entry): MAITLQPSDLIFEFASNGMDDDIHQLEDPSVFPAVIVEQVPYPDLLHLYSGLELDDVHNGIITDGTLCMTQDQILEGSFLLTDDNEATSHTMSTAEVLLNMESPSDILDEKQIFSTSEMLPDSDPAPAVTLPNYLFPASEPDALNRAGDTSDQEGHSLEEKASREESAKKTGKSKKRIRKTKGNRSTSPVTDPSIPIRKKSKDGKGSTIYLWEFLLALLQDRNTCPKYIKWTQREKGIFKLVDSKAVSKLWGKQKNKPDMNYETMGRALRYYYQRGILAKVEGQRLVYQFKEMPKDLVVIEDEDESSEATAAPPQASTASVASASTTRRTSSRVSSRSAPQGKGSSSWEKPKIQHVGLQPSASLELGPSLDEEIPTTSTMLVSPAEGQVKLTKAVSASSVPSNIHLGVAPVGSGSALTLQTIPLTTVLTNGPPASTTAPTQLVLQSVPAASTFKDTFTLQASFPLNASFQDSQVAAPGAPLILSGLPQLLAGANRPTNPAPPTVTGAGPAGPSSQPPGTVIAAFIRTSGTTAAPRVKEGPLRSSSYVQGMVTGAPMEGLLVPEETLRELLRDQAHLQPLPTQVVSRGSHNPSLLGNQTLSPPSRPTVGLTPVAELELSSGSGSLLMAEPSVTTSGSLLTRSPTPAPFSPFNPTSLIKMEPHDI

Row | Sequence | binding signal [1] | binding signal [2] | binding signal [3] | binding signal [4] | binding signal [5] | binding signal [6] | binding signal [7] | binding signal [8] | binding signal [9] | binding signal [10] | binding signal [11] | binding signal [12] | binding signal [13] | binding signal [14] | binding signal [15] | binding signal [16] | binding signal [17]
1 | TGTCCC | 1.27 fold enrichment (6-mer frequency, TF over GST control) | 1.35 fold enrichment (6-mer frequency, TF over GST control) | 1.33 fold enrichment (6-mer frequency, TF over GST control) | 1.38 fold enrichment (6-mer frequency, TF over GST control) | 1.28 fold enrichment (6-mer frequency, TF over GST control) | 1.32 fold enrichment (6-mer frequency, TF over GST control) | 1.22 fold enrichment (6-mer frequency, TF over GST control) | 1.36 fold enrichment (6-mer frequency, TF over GST control) | 1.47 fold enrichment (6-mer frequency, TF over GST control) | 1.39 fold enrichment (6-mer frequency, TF over GST control) | 1.35 fold enrichment (6-mer frequency, TF over GST control) | 1.26 fold enrichment (6-mer frequency, TF over GST control) | 1.29 fold enrichment (6-mer frequency, TF over GST control) | 1.4 fold enrichment (6-mer frequency, TF over GST control) | 1.44 fold enrichment (6-mer frequency, TF over GST control) | 1.65 fold enrichment (6-mer frequency, TF over GST control) | 1.31 fold enrichment (6-mer frequency, TF over GST control)
2 | GGACAT | 1.19 fold enrichment (6-mer frequency, TF over GST control) | 1.19 fold enrichment (6-mer frequency, TF over GST control) | 1.24 fold enrichment (6-mer frequency, TF over GST control) | 1.24 fold enrichment (6-mer frequency, TF over GST control) | 1.19 fold enrichment (6-mer frequency, TF over GST control) | 1.19 fold enrichment (6-mer frequency, TF over GST control) | 1.13 fold enrichment (6-mer frequency, TF over GST control) | 1.14 fold enrichment (6-mer frequency, TF over GST control) | 1.19 fold enrichment (6-mer frequency, TF over GST control) | 1.56 fold enrichment (6-mer frequency, TF over GST control) | 1.18 fold enrichment (6-mer frequency, TF over GST control) | 1.28 fold enrichment (6-mer frequency, TF over GST control) | 1.11 fold enrichment (6-mer frequency, TF over GST control) | 1.07 fold enrichment (6-mer frequency, TF over GST control) | 1.16 fold enrichment (6-mer frequency, TF over GST control) | 1.24 fold enrichment (6-mer frequency, TF over GST control) | 1.23 fold enrichment (6-mer frequency, TF over GST control)
3 | GTTTTG | 1.19 fold enrichment (6-mer frequency, TF over GST control) | 1.17 fold enrichment (6-mer frequency, TF over GST control) | 1.2 fold enrichment (6-mer frequency, TF over GST control) | 1.25 fold enrichment (6-mer frequency, TF over GST control) | 1.23 fold enrichment (6-mer frequency, TF over GST control) | 1.15 fold enrichment (6-mer frequency, TF over GST control) | 1.2 fold enrichment (6-mer frequency, TF over GST control) | 1.23 fold enrichment (6-mer frequency, TF over GST control) | 1.11 fold enrichment (6-mer frequency, TF over GST control) | 1.16 fold enrichment (6-mer frequency, TF over GST control) | 1.28 fold enrichment (6-mer frequency, TF over GST control) | 1.34 fold enrichment (6-mer frequency, TF over GST control) | 1.18 fold enrichment (6-mer frequency, TF over GST control) | 1.22 fold enrichment (6-mer frequency, TF over GST control) | 1.26 fold enrichment (6-mer frequency, TF over GST control) | 1.03 fold enrichment (6-mer frequency, TF over GST control) | 1.25 fold enrichment (6-mer frequency, TF over GST control)
